# In the supplement of paper PMC4466140:
# Legend:
# Assay in all cases: SPOT peptide array binding signal intensity (averaged, normalized) (arbitrary units (background-subtracted, floor 0; scale differs between SH3 domains)); higher = stronger binding of the SH3 domain to the peptide
# CaNbp2 = target: CaNbp2
# In short: (§1)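 Binding signal refers to normalized, background-subtracted spot intensity averaged over replicates, expressed in arbitrary units that differ between domains. GST-fused SH3 domains from four yeast species were incubated at 10 μg/ml overnight at 4°C on cellulose membranes of synthetic 15-mer peptides with cysteines replaced by serines. Bound protein was detected with anti-GST antibody, an HRP anti-mouse secondary and luminol, and quantified with Genespotter.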
# CaRvs167 = target: CaRvs167
# In short: as §1
# CaRvs167-3 = target: CaRvs167-3
# In short: as §1
# CaSho1 = target: CaSho1
# In short: as §1
# CaSla1-D1-D2 = target: CaSla1-D1-D2
# In short: as §1
# CaSla1-D3 = target: CaSla1-D3
# In short: as §1
# ScAbp1 = target: ScAbp1
# In short: as §1
# ScBbc1 = target: ScBbc1
# In short: as §1
# ScBem1-D1 = target: ScBem1-D1
# In short: as §1
# ScBzz1-D1 = target: ScBzz1-D1
# In short: as §1
# ScBzz1-D2 = target: ScBzz1-D2
# In short: as §1
# ScCyk3 = target: ScCyk3
# In short: as §1
# ScFus1 = target: ScFus1
# In short: as §1
# ScHof1 = target: ScHof1
# In short: as §1
# ScHse1 = target: ScHse1
# In short: as §1
# ScLsb1 = target: ScLsb1
# In short: as §1
# ScLsb2 = target: ScLsb2
# In short: as §1
# ScLsb3 = target: ScLsb3
# In short: as §1
# ScLsb4 = target: ScLsb4
# In short: as §1
# ScMyo3 = target: ScMyo3
# In short: as §1
# ScMyo5 = target: ScMyo5
# In short: as §1
# ScNbp2 = target: ScNbp2
# In short: as §1
# ScPex13 = target: ScPex13
# In short: as §1
# ScRvs167 = target: ScRvs167
# In short: as §1
# ScSho1 = target: ScSho1
# In short: as §1
# ScSla1-D1-D2 = target: ScSla1-D1-D2
# In short: as §1
# ScSla1-D3 = target: ScSla1-D3
# In short: as §1
# SpAbp1-D1 = target: SpAbp1-D1
# In short: as §1
# SpBbc1 = target: SpBbc1
# In short: as §1
# SpBzz1-D1 = target: SpBzz1-D1
# In short: as §1
# SpBzz1-D2 = target: SpBzz1-D2
# In short: as §1
# SpCyk3 = target: SpCyk3
# In short: as §1
# SpHof1 = target: SpHof1
# In short: as §1
# SpHof1-2 = target: SpHof1-2
# In short: as §1
# SpHof1-3 = target: SpHof1-3
# In short: as §1
# SpHse1 = target: SpHse1
# In short: as §1
# SpLsb1 = target: SpLsb1
# In short: as §1
# SpLsb4 = target: SpLsb4
# In short: as §1
# SpMyo1 = target: SpMyo1
# In short: as §1
# SpNbp2 = target: SpNbp2
# In short: as §1
# SpPex13 = target: SpPex13
# In short: as §1
# SpRvs167 = target: SpRvs167
# In short: as §1
# SpSla1-D1-D2 = target: SpSla1-D1-D2
# In short: as §1
# SpSla1-D3 = target: SpSla1-D3
# In short: as §1
# AgAbp1 = target: AgAbp1
# In short: as §1
# AgBbc1 = target: AgBbc1
# In short: as §1
# AgBem1-D1 = target: AgBem1-D1
# In short: as §1
# AgBzz1-D1 = target: AgBzz1-D1
# In short: as §1
# AgBzz1-D2 = target: AgBzz1-D2
# In short: as §1
# AgCyk3 = target: AgCyk3
# In short: as §1
# AgFus1 = target: AgFus1
# In short: as §1
# AgHof1 = target: AgHof1
# In short: as §1
# AgHse1 = target: AgHse1
# In short: as §1
# AgLsb1 = target: AgLsb1
# In short: as §1
# AgLsb4 = target: AgLsb4
# In short: as §1
# AgMyo5 = target: AgMyo5
# In short: as §1
# AgNbp2 = target: AgNbp2
# In short: as §1
# AgRvs167 = target: AgRvs167
# In short: as §1
# AgSho1 = target: AgSho1
# In short: as §1
# AgSla1-D1-D2 = target: AgSla1-D1-D2
# In short: as §1
# AgSla1-D3 = target: AgSla1-D3
# In short: as §1
# CaAbp1-D1 = target: CaAbp1-D1
# In short: as §1
# CaAbp1-D2 = target: CaAbp1-D2
# In short: as §1
# CaBbc1 = target: CaBbc1
# In short: as §1
# CaBem1-D1 = target: CaBem1-D1
# In short: as §1
# CaBzz1-D1 = target: CaBzz1-D1
# In short: as §1
# CaBzz1-D2 = target: CaBzz1-D2
# In short: as §1
# CaCyk3 = target: CaCyk3
# In short: as §1
# CaFus1 = target: CaFus1
# In short: as §1
# CaHof1 = target: CaHof1
# In short: as §1
# CaHse1 = target: CaHse1
# In short: as §1
# CaLsb1 = target: CaLsb1
# In short: as §1
# CaLsb4 = target: CaLsb4
# In short: as §1
# CaMyo5 = target: CaMyo5
# In short: as §1
binder,measurement,setting,value
QLMKNLPKIPLLNDI,SPOT peptide array binding signal intensity,CaNbp2,355
same,SPOT peptide array binding signal intensity,CaRvs167,19.5
same,SPOT peptide array binding signal intensity,CaRvs167-3,≤ 0
same,SPOT peptide array binding signal intensity,CaSho1,1860
same,SPOT peptide array binding signal intensity,CaSla1-D1-D2,384
same,SPOT peptide array binding signal intensity,CaSla1-D3,205
same,SPOT peptide array binding signal intensity,ScAbp1,≤ 0
same,SPOT peptide array binding signal intensity,ScBbc1,3
same,SPOT peptide array binding signal intensity,ScBem1-D1,3
same,SPOT peptide array binding signal intensity,ScBzz1-D1,15.5
same,SPOT peptide array binding signal intensity,ScBzz1-D2,39.5
same,SPOT peptide array binding signal intensity,ScCyk3,5
same,SPOT peptide array binding signal intensity,ScFus1,526
same,SPOT peptide array binding signal intensity,ScHof1,11.2
same,SPOT peptide array binding signal intensity,ScHse1,267
same,SPOT peptide array binding signal intensity,ScLsb1,5.75
same,SPOT peptide array binding signal intensity,ScLsb2,2
same,SPOT peptide array binding signal intensity,ScLsb3,292
same,SPOT peptide array binding signal intensity,ScLsb4,67.5
same,SPOT peptide array binding signal intensity,ScMyo3,25
same,SPOT peptide array binding signal intensity,ScMyo5,2.25
same,SPOT peptide array binding signal intensity,ScNbp2,217
same,SPOT peptide array binding signal intensity,ScPex13,580
same,SPOT peptide array binding signal intensity,ScRvs167,5
same,SPOT peptide array binding signal intensity,ScSho1,1950
same,SPOT peptide array binding signal intensity,ScSla1-D1-D2,319
same,SPOT peptide array binding signal intensity,ScSla1-D3,538
same,SPOT peptide array binding signal intensity,SpAbp1-D1,2.5
same,SPOT peptide array binding signal intensity,SpBbc1,≤ 0
same,SPOT peptide array binding signal intensity,SpBzz1-D1,250
same,SPOT peptide array binding signal intensity,SpBzz1-D2,10.8
same,SPOT peptide array binding signal intensity,SpCyk3,4
same,SPOT peptide array binding signal intensity,SpHof1,369
same,SPOT peptide array binding signal intensity,SpHof1-2,1050
same,SPOT peptide array binding signal intensity,SpHof1-3,970
same,SPOT peptide array binding signal intensity,SpHse1,206
same,SPOT peptide array binding signal intensity,SpLsb1,1
same,SPOT peptide array binding signal intensity,SpLsb4,628
same,SPOT peptide array binding signal intensity,SpMyo1,106
same,SPOT peptide array binding signal intensity,SpNbp2,88
same,SPOT peptide array binding signal intensity,SpPex13,146
same,SPOT peptide array binding signal intensity,SpRvs167,22.8
same,SPOT peptide array binding signal intensity,SpSla1-D1-D2,20.5
same,SPOT peptide array binding signal intensity,SpSla1-D3,251
NENKKLPPAPTVFGL,SPOT peptide array binding signal intensity,AgAbp1,≤ 0
same,SPOT peptide array binding signal intensity,AgBbc1,≤ 0
same,SPOT peptide array binding signal intensity,AgBem1-D1,≤ 0
same,SPOT peptide array binding signal intensity,AgBzz1-D1,27
same,SPOT peptide array binding signal intensity,AgBzz1-D2,35
same,SPOT peptide array binding signal intensity,AgCyk3,≤ 0
same,SPOT peptide array binding signal intensity,AgFus1,≤ 0
same,SPOT peptide array binding signal intensity,AgHof1,19.5
same,SPOT peptide array binding signal intensity,AgHse1,72
same,SPOT peptide array binding signal intensity,AgLsb1,≤ 0
same,SPOT peptide array binding signal intensity,AgLsb4,25
same,SPOT peptide array binding signal intensity,AgMyo5,≤ 0
same,SPOT peptide array binding signal intensity,AgNbp2,≤ 0
same,SPOT peptide array binding signal intensity,AgRvs167,6.17
same,SPOT peptide array binding signal intensity,AgSho1,1550
same,SPOT peptide array binding signal intensity,AgSla1-D1-D2,4
same,SPOT peptide array binding signal intensity,AgSla1-D3,1.5
same,SPOT peptide array binding signal intensity,CaAbp1-D1,≤ 0
same,SPOT peptide array binding signal intensity,CaAbp1-D2,3
same,SPOT peptide array binding signal intensity,CaBbc1,≤ 0
same,SPOT peptide array binding signal intensity,CaBem1-D1,≤ 0
same,SPOT peptide array binding signal intensity,CaBzz1-D1,3.5
same,SPOT peptide array binding signal intensity,CaBzz1-D2,1.5
same,SPOT peptide array binding signal intensity,CaCyk3,≤ 0
same,SPOT peptide array binding signal intensity,CaFus1,36.5
same,SPOT peptide array binding signal intensity,CaHof1,0.25
same,SPOT peptide array binding signal intensity,CaHse1,≤ 0
same,SPOT peptide array binding signal intensity,CaLsb1,1.5
same,SPOT peptide array binding signal intensity,CaLsb4,≤ 0
same,SPOT peptide array binding signal intensity,CaMyo5,≤ 0
same,SPOT peptide array binding signal intensity,CaNbp2,≤ 0
same,SPOT peptide array binding signal intensity,CaRvs167,1.17
same,SPOT peptide array binding signal intensity,CaRvs167-3,≤ 0
same,SPOT peptide array binding signal intensity,CaSho1,398
same,SPOT peptide array binding signal intensity,CaSla1-D1-D2,≤ 0
same,SPOT peptide array binding signal intensity,CaSla1-D3,3.5
same,SPOT peptide array binding signal intensity,ScAbp1,≤ 0
same,SPOT peptide array binding signal intensity,ScBbc1,≤ 0
same,SPOT peptide array binding signal intensity,ScBem1-D1,1
same,SPOT peptide array binding signal intensity,ScBzz1-D1,11
same,SPOT peptide array binding signal intensity,ScBzz1-D2,6
same,SPOT peptide array binding signal intensity,ScCyk3,1
same,SPOT peptide array binding signal intensity,ScFus1,8
same,SPOT peptide array binding signal intensity,ScHof1,6
same,SPOT peptide array binding signal intensity,ScHse1,6.5
same,SPOT peptide array binding signal intensity,ScLsb1,≤ 0
same,SPOT peptide array binding signal intensity,ScLsb2,≤ 0
same,SPOT peptide array binding signal intensity,ScLsb3,≤ 0
same,SPOT peptide array binding signal intensity,ScLsb4,6
same,SPOT peptide array binding signal intensity,ScMyo3,≤ 0
same,SPOT peptide array binding signal intensity,ScMyo5,≤ 0
same,SPOT peptide array binding signal intensity,ScNbp2,≤ 0
same,SPOT peptide array binding signal intensity,ScPex13,254
same,SPOT peptide array binding signal intensity,ScRvs167,0.167
same,SPOT peptide array binding signal intensity,ScSho1,2310
same,SPOT peptide array binding signal intensity,ScSla1-D1-D2,≤ 0
same,SPOT peptide array binding signal intensity,ScSla1-D3,4.5
same,SPOT peptide array binding signal intensity,SpAbp1-D1,≤ 0
same,SPOT peptide array binding signal intensity,SpBbc1,4.5
same,SPOT peptide array binding signal intensity,SpBzz1-D1,126
